Source: PubChem BioAssay AID1159580 (chemical genetic matrix, 2015)
Among all 5,500 compounds or so, about 2,000 (36%) were called active. About 18% were inconclusive and are not listed. No stated cut-off is given here; in the data, active means normalized growth mostly below about 0.91 (no sharp cut-off); inconclusive means no clear call, values can overlap the other calls; inactive means mostly above about 0.92. The list shows a part of the results.

Assay: chemical genetic growth profiling, strain panel (AID 1159580);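 further: tested at 20 µM; growth read once vehicle control cultures reached saturation at 30 °C; 1 = growth at the plate median or of vehicle wells; lower values mean less growth of the strain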
Settings: growth OD

Measured: normalized growth

CCCCCCCCCCCCCCCC[N+](C)(C)C
active: S. cerevisiae deletion strains, locus YJR075W, strain HOC1, hits give low values 0.0608 | S. cerevisiae deletion strains, locus YKL009W, strain mrt4, hits give low values 0.126 | S. cerevisiae deletion strains, locus YKL068W, hits give low values 0.057 | S. cerevisiae deletion strains, locus YKL085W, strain MDH1 (second series), hits give low values 0.0537 | S. cerevisiae deletion strains, locus YKL085W, strain MDH1, hits give low values 0.0537 | S. cerevisiae deletion strains, locus YKL160W, strain elf1, hits give low values 0.0583 | S. cerevisiae deletion strains, locus YKL190W, strain CNB1, hits give low values 0.0478 | S. cerevisiae deletion strains, locus YKR001C, strain vps1, hits give low values 0.0609 | S. cerevisiae deletion strains, locus YKR026C, strain gcn3, hits give low values 0.0627 | S. cerevisiae deletion strains, locus YKR091W, strain srl3, hits give low values 0.0569 | S. cerevisiae deletion strains, locus YLL001W, strain dnm1, hits give low values 0.0599 | S. cerevisiae deletion strains, locus YLL026W, hits give low values 0.0546 | S. cerevisiae deletion strains, locus YLL041C, strain sdh2, hits give low values 0.0568 | S. cerevisiae deletion strains, locus YLR027C, strain aat2, hits give low values 0.0555 | S. cerevisiae deletion strains, locus YLR039C, strain RIC1, hits give low values 0.0825 | S. cerevisiae deletion strains, locus YLR058C, strain SHM2, hits give low values 0.0453 | S. cerevisiae deletion strains, locus YLR102C, strain apc9, hits give low values 0.0605 | S. cerevisiae deletion strains, locus YLR113W, strain HOG1, hits give low values 0.113 | S. cerevisiae deletion strains, locus YLR221C, strain rsa3, hits give low values 0.0541 | S. cerevisiae deletion strains, locus YLR258W, strain gsy2, hits give low values 0.0561 | S. cerevisiae deletion strains, locus YLR262C, strain YPT6 (second series), hits give low values 0.0788 | S. cerevisiae deletion strains, locus YLR262C, strain YPT6, hits give low values 0.0977 | S. cerevisiae deletion strains, locus YLR268W, strain sec22, hits give low values 0.0658 | S. cerevisiae deletion strains, locus YLR320W, strain mms22, hits give low values 0.0733 | S. cerevisiae deletion strains, locus YLR330W, strain CHS5, hits give low values 0.0514 | S. cerevisiae deletion strains, locus YLR342W, strain FKS1 (second series), hits give low values 0.0636 | S. cerevisiae deletion strains, locus YLR342W, strain FKS1, hits give low values 0.0598 | S. cerevisiae deletion strains, locus YLR357W, strain rsc2, hits give low values 0.103 | S. cerevisiae deletion strains, locus YLR370C, strain arc18, hits give low values 0.061 | S. cerevisiae deletion strains, locus YLR371W, strain rom2, hits give low values 0.0606 | S. cerevisiae deletion strains, locus YLR384C, strain iki3, hits give low values 0.0599 | S. cerevisiae deletion strains, locus YLR418C, strain cdc73, hits give low values 0.0891 | S. cerevisiae deletion strains, locus YML016C, strain PPZ1, hits give low values 0.0596 | S. cerevisiae deletion strains, locus YML032C, strain rad52, hits give low values 0.0653 | S. cerevisiae deletion strains, locus YML120C, strain ndi1, hits give low values 0.0558 | S. cerevisiae deletion strains, locus YML124C, strain tub3, hits give low values 0.0593 | S. cerevisiae deletion strains, locus YMR058W, strain fet3, hits give low values 0.0569 | S. cerevisiae deletion strains, locus YMR078C, strain ctf18, hits give low values 0.0689 | S. cerevisiae deletion strains, locus YMR125W, strain sto1, hits give low values 0.0643 | S. cerevisiae deletion strains, locus YMR129W, hits give low values 0.0561 | S. cerevisiae deletion strains, locus YMR205C, strain PFK2, hits give low values 0.0755 | S. cerevisiae deletion strains, locus YMR223W, strain ubp8, hits give low values 0.0626 | S. cerevisiae deletion strains, locus YMR231W, strain pep5, hits give low values 0.0651 | S. cerevisiae deletion strains, locus YMR263W, strain SAP30, hits give low values 0.0582 | S. cerevisiae deletion strains, locus YMR307W, strain GAS1, hits give low values 0.119 | S. cerevisiae deletion strains, locus YNL067W, strain RPL9B, hits give low values 0.0498 | S. cerevisiae deletion strains, locus YNL071W, strain lat1, hits give low values 0.0578 | S. cerevisiae deletion strains, locus YNL128W, strain TEP1, hits give low values 0.0627 | S. cerevisiae deletion strains, locus YNL153C, strain GIM3, hits give low values 0.0486 | S. cerevisiae deletion strains, locus YNL183C, strain NPR1, hits give low values -0.00175 | S. cerevisiae deletion strains, locus YNL209W, strain ssb2, hits give low values 0.0612 | S. cerevisiae deletion strains, locus YNL233W, strain BNI4, hits give low values 0.053 | S. cerevisiae deletion strains, locus YNL248C, strain rpa49, hits give low values 0.0567 | S. cerevisiae deletion strains, locus YNL250W, strain rad50, hits give low values 0.0666 | S. cerevisiae deletion strains, locus YNL271C, strain bni1, hits give low values 0.0608 | S. cerevisiae deletion strains, locus YNL298W, strain CLA4, hits give low values 0.0592 | S. cerevisiae deletion strains, locus YNL307C, strain MCK1, hits give low values 0.0664 | S. cerevisiae deletion strains, locus YNL322C, strain KRE1 (second series), hits give low values 0.0599 | S. cerevisiae deletion strains, locus YNL322C, strain KRE1, hits give low values 0.0495 | S. cerevisiae deletion strains, locus YNR049C, strain mso1, hits give low values 0.0575 | S. cerevisiae deletion strains, locus YNR052C, strain pop2, hits give low values 0.0593 | S. cerevisiae deletion strains, locus YOL006C, strain TOP1, hits give low values 0.0794 | S. cerevisiae deletion strains, locus YOL012C, strain htz1 0.179 | S. cerevisiae deletion strains, locus YOL147C, strain pex11, hits give low values 0.0577 | S. cerevisiae deletion strains, locus YOR001W, strain rrp6, hits give low values 0.0595 | S. cerevisiae deletion strains, locus YOR061W, strain CKA2, hits give low values 0.0395 | S. cerevisiae deletion strains, locus YOR069W, strain VPS5, hits give low values 0.0494 | S. cerevisiae deletion strains, locus YOR070C, strain gyp1, hits give low values 0.0582 | S. cerevisiae deletion strains, locus YOR080W, strain dia2, hits give low values 0.0639 | S. cerevisiae deletion strains, locus YOR083W, strain WHI5, hits give low values 0.0574 | S. cerevisiae deletion strains, locus YOR106W, strain vam3, hits give low values 0.0616 | S. cerevisiae deletion strains, locus YOR136W, strain idh2, hits give low values 0.0711 | S. cerevisiae deletion strains, locus YOR144C, strain elg1, hits give low values 0.0571 | S. cerevisiae deletion strains, locus YOR184W, strain ser1, hits give low values 0.0671 | S. cerevisiae deletion strains, locus YOR231W, strain MKK1, hits give low values 0.0937 | S. cerevisiae deletion strains, locus YOR265W, strain rbl2, hits give low values 0.0534 | S. cerevisiae deletion strains, locus YOR270C, strain vph1, hits give low values 0.0651 | S. cerevisiae deletion strains, locus YOR290C, strain snf2, hits give low values 0.0594 | S. cerevisiae deletion strains, locus YOR316C, strain cot1, hits give low values 0.0575 | S. cerevisiae deletion strains, locus YPL051W, strain arl3, hits give low values 0.0558 | S. cerevisiae deletion strains, locus YPL055C, strain LGE1, hits give low values 0.0731 | S. cerevisiae deletion strains, locus YPL078C, strain atp4, hits give low values 0.0629 | S. cerevisiae deletion strains, locus YPL106C, strain sse1, hits give low values 0.0805 | S. cerevisiae deletion strains, locus YPL240C, strain hsp82, hits give low values 0.0545 | S. cerevisiae deletion strains, locus YPL241C, strain CIN2, hits give low values 0.0519 | S. cerevisiae deletion strains, locus YPL256C, strain CLN2, hits give low values 0.107 | S. cerevisiae deletion strains, locus YPR119W, strain clb2, hits give low values 0.0613 | S. cerevisiae deletion strains, locus YPR141C, strain kar3, hits give low values 0.0706 | S. cerevisiae deletion strains, locus YPR163C, strain tif3, hits give low values 0.0686 | S. cerevisiae deletion strains, locus YPR167C, strain met16, hits give low values 0.0617 | S. cerevisiae deletion strains, strain wtn01, hits give low values 0.0595 | S. cerevisiae strains, strain wild type, hits give low values 0.0507
